# Test results published in PubChem BioAssay (Tox21).
# Records with an inconclusive call do not appear. Where a call stands in place of a potency, no number is given. A number with no mark means an inactive call. Calls of active or inactive are those of the source. Unless noted, the call rests on the fitted dose curve; in most records, active means well fitted curve in the direction sought with a large enough effect in the repeat runs; inconclusive means weak or mixed curves; inactive means no such curve, though single readings can be large; an effect the other way counts as inactive or inconclusive.
# Assays:
# [1] = qHTS assay to identify small molecule antagonists of the retinoid acid receptor (RAR) signaling pathway - cell viability counter screen (AID 1159551); further: nearly all actives have a fitted effect of over 35% in size
# Method in brief: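 Following overnight attachment, C3RL4 reporter cells received DMSO-dissolved compounds and then retinol (1 uM final). Six hours later at 37 C, ATP content was measured by CellTiter-Glo luminescence.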
# [2] = qHTS assay to identify small molecule antagonists of the estrogen related receptor (ERR) signaling pathway - cell viability counter screen (AID 1224818);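 further: series mostly up to about 46 µM; viability measured after 17.5 h of compound exposure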
# Method in brief: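 Here, ERR cells are plated at 2,000 cells per well, allowed 6 h to attach, and treated with compounds in DMSO for 17.5 h at 37 C. CellTiter-Fluor is then added and fluorescence read after 30 min.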
# [3] = qHTS assay to identify small molecule antagonists of the estrogen related receptor (ERR) signaling pathway (AID 1224819;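 further: luminescence from an ERR-driven luciferase reporter measured with One-Glo reagent; series mostly up to about 46 µM; nearly all actives have a fitted effect of over 50% in size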)
# Method in brief: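 LOPAC library screened for antagonism as reduced One-Glo luminescence in ERR reporter cells (2,000/well). Compounds were added after 6 h pre-incubation and left 18 h at 37C; reading followed a 30 min room-temperature reagent step.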
# [4] = test system: estrogen-related receptor alpha (ERRalpha) with PGC-1alpha coactivator, human; assay: qHTS assay to identify small molecule antagonists of the estrogen related receptor signaling pathway with the pleiotropic PPARgamma coactivator (PGC) (AID 1224821; calls by dose curve;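 further: series mostly up to about 46 µM; lower luminescence signal means antagonism of PGC/ERR signalling; nearly all actives have a fitted effect of over 50% in size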)
# Method in brief: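 PGC/ERR reporter cell line, plated 6 h before compound addition, then exposed 18 h at 37 °C. Luciferase activity read by luminescence 30 min after One-Glo addition; decrease indicates antagonism.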
# [5] = qHTS assay to identify small molecule antagonists of the estrogen related receptor signaling pathway with the pleiotropic PPARgamma coactivator (PGC) cell viability counter screen (AID 1224822;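 further: series mostly up to about 46 µM; viability read after 17.5 h compound exposure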)
# Method in brief: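 qHTS format, DMSO compound stocks pin-transferred onto PGC/ERR cells 6 h after plating; 17.5 h exposure at 37 C, then CellTiter-Fluor fluorescence.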
# [6] = qHTS assay to identify small molecule agonists of the estrogen related receptor signaling pathway with the pleiotropic PPARgamma coactivator (PGC) (AID 1224823)
# Method in brief: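 PGC/ERR reporter cells seeded 6 h, then exposed to compounds (23 nL in DMSO) for 18 h at 37 C. One-Glo luciferase luminescence read after 30 min at room temperature.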
# [7] = qHTS assay to identify small molecule antagonists of the estrogen related receptor (ERR) signaling pathway from Tox21 library - cell viability counter screen (AID 1224834); further: nearly all actives have a fitted effect of over 30% in size; further: potency means the concentration at half of the fitted maximal effect
# Method in brief: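 Viability readout (CellTiter-Fluor fluorescence, 30 min at 37 C) multiplexed with the ERR assay; cells treated 17.5 h at 37 C with compounds delivered in DMSO.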
# [8] = qHTS assay to identify small molecule antagonists of the retinoic acid receptor (RAR) signaling pathway (AID 1159552; further: nearly all actives have a fitted effect of over 50% in size)
# Method in brief: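 Cells of the C3RL4 line were seeded, incubated overnight, then dosed with compounds in DMSO followed immediately by retinol (1 uM final). Six hours later luciferase detection reagent went in; signal was measured after 30 min at RT.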
# [9] = qHTS assay to identify small molecule agonists of the retinoic acid receptor (RAR) signaling pathway (AID 1159553)
# Method in brief: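 Cell line C3RL4, RARE luciferase reporter. Treatment: compounds in DMSO, 6 hr, 37 C, 5% CO2, after overnight plating. Detection: luminescence, 30 min RT after reagent.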
smiles,measurement,setting,value
O=C(Nc1ccccc1)c1cc([N+](=O)[O-])ccc1Cl,outcome,[1],inactive
same,outcome,[2],inactive
same,Potency,[3],inactive
same,outcome,[4],inactive
same,outcome,[5],inactive
same,outcome,[6],inactive
same,Potency,[7],inactive
COc1ccnc2c1CCCCC2S(=O)c1nc2ccccc2[nH]1 (configuration not stated),outcome,[1],inactive
same,outcome,[8],inactive
same,Potency,[7],inactive
CCCCCO,outcome,[1],inactive
same,Potency,[7],inactive
CCCCCCCCCC(C)C=O (configuration not stated),outcome,[1],inactive
same,outcome,[8],inactive
same,Potency,[7],inactive
C=C[Si](OCC)(OCC)OCC,outcome,[1],inactive
same,Potency,[7],inactive
CCC(CC)C(=O)O,outcome,[1],inactive
same,outcome,[8],inactive
same,Potency,[7],inactive
C=CC(C)CCC=C(C)C (configuration not stated),outcome,[1],inactive
same,Potency,[9],inactive
same,Potency,[7],inactive
C[C@@H](O)[C@H]1C(=O)N2C(C(=O)O)=C(S[C@@H]3CN[C@H](CNS(N)(=O)=O)C3)[C@H](C)[C@H]12,outcome,[1],inactive
same,Potency,[7],inactive
O=C(OCCOCCOCCOC(=O)c1ccccc1)c1ccccc1,outcome,[1],inactive
same,outcome,[8],inactive
same,Potency,[7],inactive
CC(C)(C(=O)O)c1ccc(C(O)CCCN2CCC(C(O)(c3ccccc3)c3ccccc3)CC2)cc1 (configuration not stated),outcome,[1],inactive
same,outcome,[2],inactive
same,outcome,[5],inactive
same,Potency,[7],inactive
CCC(=O)O[C@]1(C(=O)COC)[C@@H](C)C[C@H]2[C@@H]3CCC4=CC(=O)C=C[C@]4(C)C3(F)[C@@H](O)C[C@@]21C (some centres not stated),outcome,[1],inactive
same,Potency,[9],inactive
same,Potency,[7],inactive
O=C(OCCCCCOC(=O)c1ccccc1)c1ccccc1,outcome,[1],inactive
same,outcome,[8],inactive
same,Potency,[7],inactive
NC(=O)c1ccccc1,outcome,[1],inactive
same,Potency,[9],inactive
same,outcome,[2],inactive
same,outcome,[5],inactive
same,Potency,[7],inactive
C=C[Si]1(C)O[Si](C)(C=C)O[Si](C)(C=C)O[Si](C)(C=C)O1 (configuration not stated),outcome,[1],inactive
same,outcome,[8],inactive
same,Potency,[7],inactive
CCCCCCC/C=C/C=O,outcome,[1],inactive
same,Potency,[9],inactive
same,Potency,[7],inactive
O=C(Cl)c1ccc(F)c(Cl)c1,outcome,[1],inactive
same,Potency,[9],inactive
same,Potency,[7],inactive
O=C(O)c1ccc2cc(O)ccc2c1,outcome,[1],inactive
same,outcome,[8],inactive
same,Potency,[7],inactive
C=C(C)C(=O)OCCCCCCCCCCOC(=O)C(=C)C,outcome,[1],inactive
same,outcome,[8],inactive
same,Potency,[7],inactive
Clc1cccc(C(c2ccc3nc[nH]c3c2)n2ccnc2)c1 (configuration not stated),outcome,[1],inactive
same,Potency,[7],inactive
CC(C)CCCCCCCOC(=O)c1ccc(C(=O)OCCCCCCCC(C)C)c(C(=O)OCCCCCCCC(C)C)c1,outcome,[1],inactive
same,Potency,[7],inactive
CCCCOc1ccc(N)cc1,outcome,[1],inactive
same,outcome,[8],inactive
same,Potency,[7],inactive
CC[C@H](NC(C)C)[C@H](O)c1ccc(O)c2[nH]c(=O)ccc12,outcome,[1],inactive
same,outcome,[8],inactive
same,Potency,[7],inactive
CC(C)CCCCCOC(=O)CS,outcome,[1],inactive
same,outcome,[8],inactive
same,Potency,[7],inactive
CCCCCC1CCC(=O)O1 (configuration not stated),outcome,[1],inactive
same,Potency,[7],inactive
C[C@]12CCC(=O)C=C1[C@@H]1C[C@@H]1[C@H]1[C@@H]3[C@@H]4C[C@@H]4[C@@]4(CCC(=O)O4)[C@@]3(C)CC[C@@H]12,outcome,[1],inactive
same,Potency,[9],inactive
same,Potency,[7],inactive
CCOc1ccc(NC(C)=O)cc1N,outcome,[1],inactive
same,outcome,[8],inactive
same,Potency,[7],inactive
O=C(O)c1ccc2c(c1)nc(C(=O)NC1CCN(C3CC3)CC1)n2Cc1cc(-c2ccc(Cl)s2)on1,"activity change, negative = cytotoxicity",[1],0.727% [at 19 µM]
same,"viability change, negative = cytotoxic",[7],-4.05% [at 19 µM]
Nc1ccc(-c2ccc(F)cc2)cc1,outcome,[1],inactive
same,outcome,[8],inactive
same,Potency,[7],inactive
C=CC(C)(O)CC/C=C(/C)CCC=C(C)C (configuration not stated),outcome,[1],inactive
same,Potency,[7],inactive
C[C@H](N)C(=O)N[C@@H](C)C(=O)NC1[C@H]2CN(c3nc4c(cc3F)c(=O)c(C(=O)O)cn4-c3ccc(F)cc3F)C[C@@H]12 (some centres not stated),outcome,[1],inactive
same,outcome,[8],inactive
same,Potency,[7],inactive
Cc1cc(N)n(-c2ccccc2)n1,outcome,[1],inactive
same,outcome,[8],inactive
same,Potency,[7],inactive
OCCOc1cccc(OCCO)c1,outcome,[1],inactive
same,outcome,[8],inactive
same,Potency,[7],inactive
Cc1ccc(NC(=O)c2ccc(CN3CCN(C)CC3)cc2)cc1Nc1nccc(-c2cccnc2)n1,outcome,[1],inactive
same,Potency,[7],23.7 µM (active)
O=C1c2ccccc2C(=O)C1c1ccc2cc(S(=O)(=O)O)cc(S(=O)(=O)O)c2n1,outcome,[1],inactive
same,outcome,[8],inactive
same,Potency,[7],29.5 µM (active)
O=C(O)c1cc(C(=O)O)c(C(=O)O)cc1C(=O)O,outcome,[1],inactive
same,outcome,[8],inactive
same,Potency,[7],inactive
O=S(=O)(O)c1cc(Cl)c(Cl)cc1Cl,outcome,[1],inactive
same,Potency,[7],inactive
CC1(C)CC(=O)CC(C)(C)N1,outcome,[1],inactive
same,Potency,[7],inactive
CCc1cnc(C(=O)O)c(C(=O)O)c1,outcome,[1],inactive
same,Potency,[7],inactive
CC(C)Oc1ccccc1O,outcome,[1],inactive
same,Potency,[7],inactive
CO[C@@H]1COCC[C@@H]1N[C@@H]1CC[C@@](C(=O)N2CCc3ncc(C(F)(F)F)cc3C2)(C(C)C)C1,outcome,[1],inactive
same,Potency,[7],inactive
CCCCCCCCCCCCN1CCOCC1,outcome,[1],inactive
same,Potency,[7],inactive
Cc1nc(C)c(C)nc1C,outcome,[1],inactive
same,Potency,[7],inactive
C[Si](C)(C)O[Si](C)(C)O[Si](C)(C)C,outcome,[1],inactive
same,Potency,[7],inactive
Cc1ccc(NC=O)c(C)c1,outcome,[1],inactive
same,Potency,[7],inactive
O=C(Cl)c1cc(Cl)cc(Cl)c1,outcome,[1],inactive
same,Potency,[7],inactive
CC/C=C/CCO,outcome,[1],inactive
same,Potency,[7],inactive
CC(=O)c1cccnc1,outcome,[1],inactive
same,Potency,[7],inactive
